Active and inactive are the calls of the source. Unless noted, no rule for the calls is given here.
Columns and labels:
[1] = resazurin metabolic signal in HepG2 cells – cell-based, resazurin fluorescence, 24 h, PK04 Diversity Set, profiling panel (AID 1172); conditions: HepG2 viability, higher = more signal; also: test concentration not given here
[2] = budding yeast growth changes without added modifier – OD600, strain BY4716, 24 h, basal condition, primary screen (AID 1173); conditions: S. cerevisiae BY4716 growth, OD600, 24 h; higher = more signal, called active from +8 up or from −8 down
[3] = viability profiling in MM1S myeloma cells – cell-based, resazurin fluorescence, basal, 24 h, PK04 Diversity Set, profiling panel (AID 1174); conditions: higher = more signal, called active from +8 up or from −8 down;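 also: MM1S multiple myeloma cell line; test concentration not given here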
[4] = molecular target: Dihydroorotate dehydrogenase (quinone), mitochondrial (Plasmodium falciparum (isolate 3D7)) (UniProt Q08210); experiment: inhibition of P. falciparum DHODH – biochemical, C-terminal His tag, absorbance 600 nm, primary screen (AID 1175); conditions: PfDHODH enzyme, DCIP absorbance 600 nm; higher = more signal, called active from +8 up or from −8 down;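 also: recombinant parasite enzyme with a five histidine tag at its C terminus; test concentration not given here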
[5] = inhibition of PAO1 biofilm formation – strain PAO1, LB-PBS medium, absorbance 600 nm, primary screen (AID 1176); also: test concentration not given here; conditions: P. aeruginosa PAO1 growth/biofilm, A600, 12 h; higher = more signal
[6] = growth modulation of vineyard yeast isolate – strain RM11-1a, OD600, basal, 24 h, primary screen (AID 1177);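 also: cultures grown under basal conditions with no added stressor; test concentration not given here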; conditions: S. cerevisiae RM11-1a growth, OD600, 24 h; higher = more signal, called active from +8 up or from −8 down
[7] = growth of efflux-deficient E. coli DRC39 – strain DRC39, OD650, 24 h, E. coli filamentation inducers, primary screen (AID 1178);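 also: growth measured as culture turbidity by optical density at 650 nm; test concentration not given here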; conditions: E. coli DRC39 acrAB, higher = more signal, called active from +8 up or from −8 down
[8] = growth of efflux-deficient E. coli DRC39 – strain DRC39, OD650, 48 h, E. coli filamentation inducers, primary screen (AID 1179);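 also: screen aims at cell division blockers that make cells filament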; conditions: E. coli DRC39 delta-acrAB growth, higher = more signal, called active from +8 up or from −8 down
[9] = viability profiling in RPMI8226 myeloma cells – cell-based, resazurin fluorescence, basal, 24 h, PK04 Diversity Set, profiling panel (AID 1180); conditions: higher = more signal;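 also: RPMI8826 multiple myeloma cell line at 5000 cells per well; test concentration not given here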
[10] = molecular target: E3 ubiquitin-protein ligase XIAP (Homo sapiens) (UniProt P98170); experiment: small molecules binding XIAP protein – biophysical, small-molecule microarray, fluorescence 635 nm, primary screen (AID 1181); conditions: higher = more signal;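 also: score merges 667 nm emission and signal to noise over triplicate slides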
Chain of E3 ubiquitin-protein ligase XIAP (Homo sapiens) (P98170 whole entry, looked up): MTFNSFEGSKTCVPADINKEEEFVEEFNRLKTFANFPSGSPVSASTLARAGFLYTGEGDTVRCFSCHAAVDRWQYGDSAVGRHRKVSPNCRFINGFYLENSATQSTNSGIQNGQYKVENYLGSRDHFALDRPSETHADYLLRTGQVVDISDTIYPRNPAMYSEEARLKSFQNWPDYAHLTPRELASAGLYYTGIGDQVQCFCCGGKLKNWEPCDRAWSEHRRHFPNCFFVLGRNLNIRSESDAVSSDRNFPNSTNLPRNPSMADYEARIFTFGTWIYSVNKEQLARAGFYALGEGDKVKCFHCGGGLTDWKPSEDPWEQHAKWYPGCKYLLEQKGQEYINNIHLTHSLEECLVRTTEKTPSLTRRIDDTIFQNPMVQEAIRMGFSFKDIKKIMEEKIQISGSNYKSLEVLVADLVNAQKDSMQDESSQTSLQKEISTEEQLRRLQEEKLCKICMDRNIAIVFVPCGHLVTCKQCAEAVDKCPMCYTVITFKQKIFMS

Chain of Dihydroorotate dehydrogenase (quinone), mitochondrial (Plasmodium falciparum (isolate 3D7)) (Q08210 whole entry, looked up): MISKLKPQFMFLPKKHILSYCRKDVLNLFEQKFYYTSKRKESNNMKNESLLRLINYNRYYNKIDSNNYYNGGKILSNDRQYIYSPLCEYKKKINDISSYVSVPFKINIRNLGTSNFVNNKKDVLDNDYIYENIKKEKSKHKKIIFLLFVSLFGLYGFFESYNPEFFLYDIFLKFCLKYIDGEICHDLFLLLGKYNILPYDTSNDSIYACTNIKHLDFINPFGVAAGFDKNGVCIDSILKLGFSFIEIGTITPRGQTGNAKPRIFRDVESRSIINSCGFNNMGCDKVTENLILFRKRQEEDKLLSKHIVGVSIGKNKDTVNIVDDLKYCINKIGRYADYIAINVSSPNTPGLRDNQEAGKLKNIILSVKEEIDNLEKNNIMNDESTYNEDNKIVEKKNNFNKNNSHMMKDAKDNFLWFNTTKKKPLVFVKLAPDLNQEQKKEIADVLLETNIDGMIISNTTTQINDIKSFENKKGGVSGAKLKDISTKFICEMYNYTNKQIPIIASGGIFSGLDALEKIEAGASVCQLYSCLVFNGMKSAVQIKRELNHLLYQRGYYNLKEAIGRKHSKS

Compound	z-score [1]	z-score [2]	z-score [3]	composite z-score [4]	z-score [5]	z-score [6]	z-score [7]	z-score [8]	z-score [9]	composite z-score [10]
COC(=O)[C@@]1(Cc2ccc(F)cc2)[C@H]2c3cc(C(=O)N(C)C)n(Cc4ccc(S(C)(=O)=O)cc4)c3C[C@H]2CN1C(=O)c1ccccc1	-0.304	0.571 (inactive)	-0.0532 (inactive)	0.382 (inactive)	0.122 (inactive)	0.325 (inactive)	-0.104 (inactive)	0.118 (inactive)	-1.04	-0.102
CC(=O)NCCCC[C@@H]1NC(=O)[C@@H]2C[C@H](C(=O)NCCCCN(C)C)[C@H](c3cccc(OCCO)c3)N2C1=O	1.03	0.108 (inactive)	-0.721 (inactive)	-0.446 (inactive)	-0.875 (inactive)	0.0173 (inactive)	0.374 (inactive)	0.313 (inactive)	0.507	-0.404
Cc1ccc(S[C@]2(C(=O)NCCN3CCOCC3)CC(=O)N(Cc3ccccc3)[C@@H]2c2ccc(CO)cc2I)cc1	-0.396	-3.23 (inactive)	-2.91 (inactive)	-4.58 (inactive)	0.422 (inactive)	-1.71 (inactive)	0.359 (inactive)	-0.46 (inactive)	-2.02	-0.152
C=CCOC(=O)[C@@H]1[C@H]2C(=O)O[C@H](c3ccccc3)[C@H](c3ccccc3)N2[C@H](c2ccc(OCCOC(=O)[C@@H]3C[C@@H]4C(=O)N[C@@H](CCCC[N+](C)(C)C)C(=O)N4[C@@H]3c3cccc(OCCO)c3)cc2)[C@@]12C(=O)Nc1ccc(I)cc12	1.34	-1.21 (inactive)	-0.669 (inactive)	-5.39 (inactive)	1.18 (inactive)	1.98 (inactive)	-0.62 (inactive)	-0.659 (inactive)	-0.847	-0.126
COc1cc2c(cc1O)C=[N+](Cc1cccc(OC(F)(F)F)c1)CC2	-0.935	0.165 (inactive)	-0.682 (inactive)	-3.35 (inactive)	-0.531 (inactive)	-0.957 (inactive)	0.0214 (inactive)	0.569 (inactive)	-1.25	-0.259
COCCOC(=O)N1C(=O)[C@@]2(c3cc(C#Cc4ccc(OC)cc4)ccc31)[C@H](C(N)=O)[C@H]1C(=O)O[C@H](c3ccccc3)[C@H](c3ccccc3)N1[C@@H]2c1ccccc1OCCO	-0.483	1.06 (inactive)	-2.17 (inactive)	0.361 (inactive)	2.94 (inactive)	1.5 (inactive)	-0.688 (inactive)	-0.469 (inactive)	-2.68	0.0748
COCCCN1C(=O)[C@@]2(c3ccc([N+](=O)[O-])cc3)CC(=O)N(C3CCCCC3)[C@@H]2c2ccc(CO)cc21	-0.207	1.12 (inactive)	-0.559 (inactive)	-26.4 (active)	0.158 (inactive)	0.0091 (inactive)	-0.0215 (inactive)	-0.13 (inactive)	-0.837	-0.37
COCCOC(=O)N1C(=O)[C@@]2(c3cc(C#CCNC(N)=O)ccc31)[C@H](C(=O)NC[C@H](O)c1ccccc1)[C@H]1C(=O)O[C@H](c3ccccc3)[C@H](c3ccccc3)N1[C@@H]2c1ccccc1OCCO	-0.577	1.39 (inactive)	0.796 (inactive)	0.272 (inactive)	2.62 (inactive)	1.97 (inactive)	1.01 (inactive)	1.1 (inactive)	0.952	0.108
C=CCN1C(=O)[C@]2(O[C@H](CCO)[C@@H]([Si](C)(C)c3ccc(OC)cc3)[C@@H]2C)c2cc(N3C(=O)c4cccc5cccc3c45)ccc21	-5.43	1.7 (inactive)	-8.43 (active)	1.72 (inactive)	0.662 (inactive)	6.52 (inactive)	2.21 (inactive)	1.44 (inactive)	-6.23	0.0374
COCCOC(=O)N1C(=O)[C@@]2(c3cc(C#CCCO)ccc31)[C@H](c1ccc(OCCO)cc1)N1[C@H](c3ccccc3)[C@H](c3ccccc3)OC(=O)[C@H]1[C@@H]2C(=O)N1CCN(c2ncccn2)CC1	0.235	1.37 (inactive)	0.327 (inactive)	-0.547 (inactive)	1.27 (inactive)	1.24 (inactive)	-0.448 (inactive)	-0.327 (inactive)	0.52	-0.212
COCCCNC(=O)[C@@]1(Cc2ccccc2N=[N+]=[N-])N=C(c2ccc(OCCCO)cc2)O[C@H]1c1ccccc1N=[N+]=[N-]	-0.993	-0.181 (inactive)	-2.32 (inactive)	1.21 (inactive)	0.454 (inactive)	1.83 (inactive)	0.478 (inactive)	-0.607 (inactive)	-1.99	0.323
CC1(C)[C@@H]2CC(C(O)C3C=CC4C(=O)N(c5ccccc5)C(=O)C4N3Nc3ccccc3)=C[C@H]1C2 (stereo not given in full)	0.0594	-3.01 (inactive)	-0.852 (inactive)	0.232 (inactive)	0.711 (inactive)	-0.0064 (inactive)	-0.441 (inactive)	-0.328 (inactive)	-1.08	0.169
CCCCN1CC=CC23O[C@@H]4/C=C\CCC(C)OC(=O)C4[C@H]2C(=O)N(CCCCCO)[C@@H]3C1=O (stereo not given in full)	0.389	0.0305 (inactive)	0.96 (inactive)	0.18 (inactive)	0.646 (inactive)	-0.0125 (inactive)	0.511 (inactive)	0.35 (inactive)	0.05	-0.0436
CN1C(=O)C2C=CC(C(O)c3ccccc3)N(Nc3ccccc3)C2C1=O (stereo not given)	-1.05	-0.506 (inactive)	-1.83 (inactive)	0.0323 (inactive)	1.67 (inactive)	0.166 (inactive)	-1.17 (inactive)	-1.29 (inactive)	-1.52	0.0651
NCCCCCNC(=O)[C@@H]1C[C@@H]2C(=O)N[C@@H](Cc3ccccc3)C(=O)N2[C@@H]1c1cccc(OCCO)c1	-0.837	1.04 (inactive)	-0.104 (inactive)	0.251 (inactive)	0.174 (inactive)	0.606 (inactive)	-0.297 (inactive)	-0.457 (inactive)	-0.603	0.416
C#CCNC(=O)[C@H](Cc1ccccc1)NC(=O)CCC(=O)O	-0.487	-0.734 (inactive)	-0.135 (inactive)	0.139 (inactive)	0.927 (inactive)	-0.051 (inactive)	-0.306 (inactive)	-0.125 (inactive)	-1.28	-0.239
COCCOC(=O)N1C(=O)[C@@]2(c3cc(C#CC4=CCCCC4)ccc31)[C@H](C(=O)Nc1nc3ccccc3s1)[C@H]1C(=O)O[C@H](c3ccccc3)[C@H](c3ccccc3)N1[C@@H]2c1ccc(OCCO)cc1	0.366	1.05 (inactive)	0.295 (inactive)	0.0498 (inactive)	4.33 (inactive)	2.51 (inactive)	-1.26 (inactive)	-2.09 (inactive)	-0.0984	-0.106
Cc1ccc(S[C@]2(C(=O)NCCN3CCOCC3)CC(=O)N(Cc3ccccc3Cl)[C@@H]2c2ccc(CO)cc2)cc1	0.286	-0.709 (inactive)	1.04 (inactive)	-0.245 (inactive)	0.621 (inactive)	0.381 (inactive)	0.381 (inactive)	0.237 (inactive)	0.958	0.0428
COC(=O)[C@@]1(Cc2ccc(OC)cc2)[C@H]2c3cc(C(=O)N4CCCC4)n(Cc4ccc(OC)c(OC)c4)c3C[C@H]2CN1C(=O)c1ccccc1	0.277	1.66 (inactive)	-0.994 (inactive)	-0.245 (inactive)	0.259 (inactive)	0.744 (inactive)	-0.333 (inactive)	-0.888 (inactive)	-0.636	-0.0541
COC(=O)[C@@]1(Cc2ccc(F)cc2)[C@H]2c3cc(C(=O)N(C)C)n(CC4CC4)c3C[C@H]2CN1C(=O)c1ccccc1	-0.881	1.78 (inactive)	-1.37 (inactive)	-0.0778 (inactive)	0.206 (inactive)	0.479 (inactive)	-0.868 (inactive)	-0.398 (inactive)	-2.09	0.454
O=C(NCc1ccccc1)[C@@]1(Cc2ccccc2)N=C(c2ccc(OCCCO)cc2)O[C@H]1c1ccccc1	-0.0664	0.629 (inactive)	-1.67 (inactive)	0.987 (inactive)	0.494 (inactive)	1.7 (inactive)	0.482 (inactive)	-0.3 (inactive)	-2.66	-0.0563
COCCOC(=O)N1C(=O)[C@@]2(c3cc(C#CC4(O)CCCCCC4)ccc31)[C@H](c1ccc(O)cc1)N1[C@H](c3ccccc3)[C@H](c3ccccc3)OC(=O)[C@H]1[C@@H]2C(=O)Nc1nc2ccccc2s1	-0.181	-0.213 (inactive)	0.0851 (inactive)	0.811 (inactive)	0.51 (inactive)	0.443 (inactive)	-0.239 (inactive)	0.208 (inactive)	-0.815	0.0679

Reference: PubChem BioAssay
